# Experimental data reported in PubChem BioAssay AID588855 (National Center for Advancing Translational Sciences (NCATS), 2011).
# The campaign covered roughly 410,000 compounds. About 5,000 (1.2%) were called active. Not shown: some 13% with an inconclusive outcome. The call rests on the fitted dose curve; in most records, active means well fitted inhibition curve with a large enough effect; inconclusive means small, poorly fitted or top-dose-only effect; inactive means no such curve, though single readings can be large or run the other way. Shown is part of a subset that was picked to be rich in actives. Where a call stands in place of a potency, no number is given.
# Experiment: qHTS for Inhibitors of TGF-b; further: nearly all actives have a fitted effect of over 65% in size
# Conditions: HepG2 CAGA-GFP TGF-b/SMAD3 reporter, GFP fluorescence, 18 h, TGF-beta stimulated, 500 pg/mL final; series mostly up to 46.1 µM
# Excerpt: TGF-b is a main component in the TGF-b signaling pathway which plays diverse roles in cellular and development pathways. TGF-b is the mediated by the transcription factors Smads. Although the Smad-dependent pathway is the primary canonical TGF-b signaling node, TGF-b1 can also activate alternative signaling pathways, including those involving MAPK (ERK, JNK and p38). This interaction may mediate or enhance Smad-dependent responses, or can exert Smad-independent effects. The complexity of this signaling cascade allows the TGF-b superfamily to perform unique, overlapping or redundant functions. We believe that targeting the TGF-beta pathway at the Smad-transcription factor level may eliminate the consequences of disrupting the entire pathway and offer specificity without affecting other signaling pathways. Smad3 is the primary transducer of TGF-b's signals and Smad3 regulates many functions attributed to TGF-b signaling. We hypothesize that Smad3 inhibitors will selectively eliminate Smad3-specific TGF-beta signals without undesired off-target effects. We aim to identify Smad3-small molecule antagonists using a quantitative high throughput screening (qHTS) approach.
# A high-throughput assay was developed to screen the NIH Molecular Libraries Small Molecule Repository (MLSMR). This is a cell based assay, where TGF-b is tagged with GFP. A counterscreen is run that looks at cytotoxicity (please see summary AID).
# MH087449NIH Chemical Genomics Center [NCGC]
# NIH Molecular Libraries Probe Centers Network [MLPCN]
# Assay Submitter (PI): Sushil Rane, National Institute of […]
# Suspensions of trypsinized HEPG2 CAGA-GFP cells were dispensed into white, tissue culture-treated, solid 1536-well plates at 5uL/well (1000 cells/well final concentration) in DMEM medium supplemented with 1% FBS. Plates were incubated at 37 degrees C for 2 hours, after which 23 nL of compounds or DMSO were delivered to each well using a pin tool. One uL of recombinant TGF-beta in DMEM (1% FBS) was then dispensed (500 pg/mL final concentration), and plates were incubated at 37 degrees C for 18 hours. The plates were measured on an Acumen eX3 Explorer plate reader for GFP fluorescence (ex488/em500-530). GFP values were calculated by determining the mean GFP fluorescence of individual cells, and compiling these values for each well to determine a total well GFP signal. The %Activity was determined from the corrected fluorescence values. A titration of the known TGF-B inhibitor SB431542 was included to monitor plate performance, while unstimulated HEPG2 (-TGF-B) control wells were used to normalize %Activity of identified inhibitors; unstimulated wells corresponded to 100%Activity (full inhibition), while stimulated cell controls (+DMSO) were used to normalize 0%Activity (no inhibition).
# Concentration-response curves were fitted to the signals arising from the resulting fluorescence. The concentration-effect curves were then classified based on curve quality (r2), response magnitude and degree of measured activity, and compounds were subsequently categorized based on their curve class.
# Potency means the concentration at half of the fitted maximal effect.
row,SMILES,Potency
1,CCOC(=O)C1=C(c2ccccc2)Nc2ncnn2C1c1ccc(Cl)cc1 (stereo not drawn),inactive
2,O=C(CSc1ccccc1)Nc1nnc(/C=C/c2ccccc2)s1,inactive
3,CC(C)=CC(=O)Nc1nnc(-c2ccc(F)cc2)s1,inactive
4,CCn1c2ccccc2c2cc(NC(=O)COc3ccc(C)cc3C)ccc21,inactive
5,COc1cc(OC)c(NC(=O)c2c3c(nn2C)-c2ccccc2SC3)cc1Cl,inactive
6,Cc1oc(-c2ccccc2F)nc1CN1CCC(C(=O)NCCc2ccc(Cl)cc2)CC1,inactive
7,CC(C)c1ccc(OCC(=O)N(Cc2ccc(N(C)C)cc2)C2CCS(=O)(=O)C2)cc1 (stereo not drawn),inactive
8,CCN(CC)S(=O)(=O)c1ccc(N2CCCC2)c(NC(=O)c2ccc([N+](=O)[O-])o2)c1,11.2 µM (active)
9,COc1ccc(Cl)cc1NC(=O)c1sc2nc3c(cc2c1N)CN(C)CC3,inactive
10,CC1CCN(c2nc3ccc(C(=O)N4CCN(c5ccccc5)CC4)cc3s2)CC1,inactive
11,COc1ccc(C(F)(F)F)cc1NC(=O)c1sc2nc(-c3cccs3)ccc2c1N,inactive
12,Clc1cccc[n+]1CCCC[n+]1ccccc1Cl,inactive
13,COc1ccc(-c2nc3c4ccccc4n(CC(=O)Nc4ccc(C(C)=O)cc4)c(=O)n3n2)cc1,inactive
14,Cc1nnc(NCc2ccccc2)c2c1nnn2Cc1ccc(F)cc1,inactive
15,COc1cc(NC(=O)c2cncc(-c3ccc(C#N)cc3)c2)cc(C(=O)Nc2cccc(C(F)(F)F)c2)c1,inactive
16,COc1cncc(-c2cnc3sc(NCCc4ccccn4)nn23)c1,7.94 µM (active)
17,COc1ccc(-c2nc(=N)sn2-c2ccccc2)cc1,inactive
18,COc1ccc(NC(=O)N(C)C[C@H]2Oc3ccc(NC(=O)C4CC4)cc3C(=O)N([C@H](C)CO)C[C@@H]2C)cc1,inactive
19,O=C(CC(c1cccs1)N1Cc2ccccc2C1=O)Nc1ccc(F)cc1F (stereo not drawn),inactive
20,O=C(Cn1nc(Cc2cccnc2)c2ccccc2c1=O)NCC1COc2ccccc2O1 (stereo not drawn),inactive
21,CCOC(=O)c1cnc2c(C)cc(Cl)cc2c1NCCc1ccc(OC)c(OC)c1,inactive
22,COc1ccc(-c2ccc(OC)c(C3C4C=CCC(C)C4C(=O)N3Cc3ccccc3)c2)cc1C (stereo not drawn),inactive
23,C/C(=N\NC(=O)CSc1nc2ccccc2c(=O)n1-c1ccccc1C)c1cccs1,inactive

row,SMILES,Potency
1,CCOC(=O)CNC(=O)/C(=C\c1ccc(F)cc1)NC(=O)c1ccccc1,inactive
2,CN1CCN(c2oc(-c3ccc(COc4ccc(Cl)cc4)o3)nc2C#N)CC1,inactive
3,CN(c1ccccc1)S(=O)(=O)c1cc(C(=O)Nc2nc3ccccc3[nH]2)ccc1Cl,inactive
4,O=C(CSc1oc(-c2ccc(F)cc2)nc1S(=O)(=O)c1ccc(Br)cc1)NC1CCCCC1,inactive
5,O=C(NCc1cccs1)c1cc(-c2ccccn2)nc2ccc(Br)cc12,inactive
6,Cc1ccc(-c2nc(=N)sn2Cc2ccccc2)cc1,inactive
7,Nc1nc(N)c(N=O)c(N)n1,inactive
8,CCc1cccc(CC)c1NC(=S)NCc1ccc2[nH]c(C)cc2c1,inactive
9,COc1ccc(S(=O)(=O)c2c(Nc3ccc(C)cc3)sc(C(=O)c3ccc(C)cc3)c2N)cc1,inactive
10,CN(c1ccccc1)S(=O)(=O)c1ccc(C(=O)N2CCN(c3ccccc3Cl)CC2)cc1,15.8 µM (active)
11,Cc1ccc(-c2nc(S(=O)(=O)c3ccc(C)cc3)c(N3CCCCCC3)o2)cc1,inactive
12,Cc1cccc(CN2Cc3cccc4c3[C@H](C=CC4)CC2=S)c1,inactive
13,COc1ccc(C(=O)c2c3ccc([N+](=O)[O-])cc3[n+]([O-])n2CCCN)cc1,8.91 µM (active)
14,C=COC(=O)N1CCN(/[N+]([O-])=N/Oc2ccc([N+](=O)[O-])cc2[N+](=O)[O-])CC1,10 µM (active)
15,CCOC(=O)c1c(S(=O)(=O)NCC(=O)Nc2ccc(Cl)c(C(F)(F)F)c2)c(C)n(C)c1C,11.2 µM (active)
16,CC(Sc1oc(-c2ccco2)nc1S(=O)(=O)c1ccc(Br)cc1)c1ccccc1 (stereo not drawn),inactive
17,Cc1ccc(S(=O)(=O)N(CC(=O)N/N=C/c2ccc(F)cc2)c2cccc3cccnc23)cc1,inactive
18,CC(C)N(C(=O)[C@H]1C[C@H](CC(=O)NC(C)(C)C)C(=O)N2CCc3c([nH]c4ccc(Cl)cc34)[C@]12C)C(C)C,11.2 µM (active)
19,COc1ccc(N(Cc2ccc(N(C)C)cc2)C(=O)c2ccc(S(C)(=O)=O)cc2)cc1,inactive
20,Cc1ccc2oc3c(c(=O)c2c1)C(c1ccc([N+](=O)[O-])cc1)N(CCCN1CCOCC1)C3=O (stereo not drawn),inactive
21,CN(C)C1=C2C=CC=CC2/C(=C2/C=Cc3ccccc32)C=C1 (stereo not drawn),inactive
22,Cc1ccc(CN2CCc3nc(N4CCN(C)CC4)ncc3C2)cc1,inactive
23,Cc1ccccc1NCC(=O)N/N=C\c1ccc([N+](=O)[O-])s1,11.2 µM (active)

row,SMILES,Potency
1,COc1ccc(C(CCN(Cc2ccc(OC)c(OC)c2)C(=O)CCl)c2ccccc2)cc1 (stereo not drawn),14.1 µM (active)
2,CCc1ccccc1NC(=O)c1cnn(-c2ccc(F)cc2)c1C1CCNCC1,inactive
3,CSc1ccccc1NC(=O)CCS(=O)(=O)c1nc(-c2cccs2)cc(C(F)(F)F)n1,inactive
4,CCOC(=O)c1ccc(NC(=O)c2c(NCc3cccs3)sc3c2CCCC3)cc1,inactive
5,COc1ccc(CCNC(=O)CCc2c(C)nc3c(c(C)nn3-c3ccc(C)c(C)c3)c2C)c(OC)c1OC,inactive
6,CCN(CC)C(=O)[C@H]1CC(CC(=O)NCc2ccco2)C(=O)N2CCc3c([nH]c4ccccc34)[C@]12C (stereo partly drawn),inactive
7,CCCN(CCC)C(=O)Cn1c(=O)n(-c2ccc(Cl)cc2)c(=O)c2c3c(sc21)CCCCC3,inactive
8,COc1ccc(CC(=O)NCCc2sc3nc(-c4ccc(OC)cc4)nn3c2C)cc1,inactive
9,CC(C)c1ccc(NC(=O)C2CCN(c3nc(-c4ccc(C(C)C)cc4)no3)CC2)cc1,inactive
10,Cc1cccc(C)c1NC(=O)CN1CCN(c2ccc(F)cc2)CC1,inactive
11,Cc1ccc(Nc2nc(-c3ccc(O)cc3O)cs2)nc1,12.6 µM (active)
12,FC(F)(F)c1cc(Nc2nc3ccccc3c3nncn23)ccc1Cl,17.8 µM (active)
13,COC(=O)c1ccc(C2CC(=O)Nc3cc(OC)c(OC)cc32)cc1 (stereo not drawn),inactive
14,CCc1ccccc1N(C)C(=O)C1CCCN(c2ncnc3onc(-c4ccc(F)cc4)c23)C1 (stereo not drawn),inactive
15,Clc1cccc(N=C2NN=C(c3ccc4c(c3)OCCO4)CS2)c1,10 µM (active)
16,O=C(Nc1ccc(Cl)cn1)c1ccccc1-c1ccccc1,inactive
17,CCc1ccc(C2C(C(=O)Nc3ccccc3)=C(C)Nc3c(C(=O)Nc4ccc(C)cc4)cnn32)cc1 (stereo not drawn),inactive
18,Cc1cccnc1C(NC(=O)C1CCN(Cc2ccc(Cl)c(Cl)c2)CC1)c1ccc(Cl)cc1 (stereo not drawn),11.2 µM (active)
19,COc1cccc(-c2cnc(C(O)c3ccccc3OC)[nH]2)c1 (stereo not drawn),inactive
20,N#Cc1ccc[n+](CC(=O)c2ccc(F)cc2)c1,inactive
21,O=C(Cc1ccccc1)NNC(=O)C1CCN(c2ncccn2)CC1,inactive
22,CN1C(=O)c2ccc(C(=O)Nc3ccc(Br)cn3)cc2C1=O,inactive
